Only a selection was taken, and hits are over-represented in it overall.
Dicer processing: inhibitors of Dicer pre-microRNA processing, primary screen, biochemical, cat-ELCCA, chemiluminescence | cat-ELCCA pre-miR-21 Dicer processing; stronger effect = higher value | Endoribonuclease Dicer (Homo sapiens), Q9UPY3 | AID 1347074, 2019 | actives 6% (n = 47,000) | z-score at 25 µM; in the data active = z-score above about 3, passing the limit was not always enough;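 also: higher signal means more uncleaved substrate so more Dicer inhibition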
Of the large screens only hits and unclear results are named; the others gave an inactive call; ! = repeats disagree.

CC(c1ccccc1)N1CNc2c(c(=O)n(C)c(=O)n2C)C1 (stereo not given)	none
CC(=O)Nc1ccc(S(=O)(=O)C[N+](=O)[O-])cc1	none
O=C(OCc1ccccc1)C1=NNC2C(=O)N(c3ccccc3)C(=O)C12 (stereo not given)	none
Nc1c2cnc(N3CCCC3)nc2nc(=O)n1-c1ccc(Cl)cc1	none
COc1ccc(/C(O)=C2\C(=O)C(=O)N(Cc3cccnc3)C2c2ccc(C)cc2)cc1 (stereo not given)	none
COc1cc(C2C3=C(CCCC3=O)NC3=C2C(=O)CCC3)ccc1O	none
COc1ccc(OCCC(=O)NN)cc1	Dicer processing 3.3
OCCNc1ncnc2c1oc1ccccc12	none
Nc1nc(-c2ccccc2O)cs1	Dicer processing 4.5
Cc1ccc2oc(-c3ccccc3)cc(=O)c2c1	Dicer processing 4.71
COc1cc(CN2CCN(Cc3ccc(Br)cc3)CC2)cc(OC)c1	none
C#CCC1(c2ccccc2)C(=O)c2ccccc2C1=O	none
COc1ccc(CN2CCN(Cc3ccc4c(c3)OCO4)CC2)c(OC)c1	none
COc1cc(/C=N/NC(=O)c2cc(-c3ccccc3)sc2N)cc(OC)c1OC	none
O=C(Nc1ccc2c(c1)OCO2)c1cnn2c1NC(c1ccco1)CC2C(F)(F)F (stereo not given)	Dicer processing 4.99
O=C(/C(=C/c1ccccc1)[N+](=O)[O-])c1ccccc1OCc1ccccc1	none
Cn1c(=O)[nH]c(=O)c2[nH]c(N(CCO)Cc3ccccc3)nc21	none
CCCCOC(=O)C1=C(C)NC2=C(C(=O)CCC2)C1c1ccc(Br)cc1 (stereo not given)	none
COc1ccc(-c2nn3c(Cc4ccccc4)nnc3s2)cc1	none
CS(=O)(=O)c1ccc(Cl)c(S(C)(=O)=O)c1	none
CCCOc1ccc(N2C(=O)CC(N3CCN(C(=O)OCC)CC3)C2=O)cc1 (stereo not given)	none
O=S(=O)(c1ccccc1)N1CCC2(Cl)CCCCC2C1c1ccccc1 (stereo not given)	none
O=C(Nc1ccccc1)C1=NN(c2ccccc2)/C(=C2\C(=O)NN=C2c2ccccc2)S1	none
COc1cccc(C(=O)c2sc3nsc(SCc4ccccc4)c3c2N)c1	none
COc1ccccc1NC(=O)NC(N)=O	none
COC(=O)C1=C(C)NC2=C(C(=O)c3ccccc32)C1c1ccc(OC)c(Cl)c1 (stereo not given)	none
Cc1[nH]c2ccc(Br)cc2c(=O)c1CN1CCCCC1C (stereo not given)	none
Cc1cc(C)nc(SCC(=O)Nc2ccc(Br)cc2)n1	none
CCc1c(C)nc(N2CCN(Cc3ccc4c(c3)OCO4)CC2)[nH]c1=O	Dicer processing 3.9
COc1ccccc1C1Nc2ccccc2NC2=C1C(=O)CC(c1ccccc1)C2 (stereo not given)	none
NC(=O)CN1C(C(=O)c2ccccc2)=C(N2CCOCC2)c2ccccc2S1(=O)=O	none
Cn1nc(-c2ccccc2)cc1NC(=O)Nc1ccc(F)cc1	Dicer processing 3.6
CCOC(=O)CN1C(=O)C(O)(CC(=O)c2cccc3ccccc23)c2ccccc21 (stereo not given)	none
CCOC(=O)c1csc(N/N=C/c2ccccc2Cl)n1	none
Cc1ccc(C)c(NS(=O)(=O)c2cccc3cccnc23)c1	none
Cc1ccc(NC(=S)Nc2ccccc2N)c(C)c1	Dicer processing 7
CCOC(=O)c1ccc2[nH]cc(C(=O)OCC)c(=O)c2c1	none
CCCOc1ccc(C2C(C(=O)OC)=C(C)NC3=C2C(=O)CC(C)(C)C3)cc1OC (stereo not given)	none
COc1ccc(-c2csnn2)cc1S(=O)(=O)Nc1ccccc1	none
O=C(Nc1nc2ccccc2c(=O)s1)c1ccccc1	none
Cc1cc(NC(=S)NN)ccc1Br	Dicer processing 4.1
CC(=O)N1CCC(C(=O)O/N=C(\N)c2ccc(Cl)cc2)CC1	none
CC1CCN(C(=O)C(C(=O)c2ccc(Br)cc2)n2ccccc2=O)CC1 (stereo not given)	none
O=C(Nc1ccccc1Oc1ccc(Cl)cc1Cl)c1cc(Cl)sc1Cl	none
CC(=O)c1c(OCc2ccccc2)ccc(C(C)(C)C)c1O	none
FC(F)(F)c1cc(NC(=S)N2CCN(c3ncnc4sccc34)CC2)cc(C(F)(F)F)c1	none
c1ccc(C(c2ccccc2)N2CC(Sc3nc4ccccc4s3)C2)cc1	none
COc1ccc(CN2CCN(Cc3ccc4c(c3)OCO4)CC2)cc1OCc1ccccc1	none
COc1ccc(N2C(=O)CSC2c2ccc(Br)cc2)cc1 (stereo not given)	none
O=C(Nc1cccc(C(F)(F)F)c1)c1cccc(C(F)(F)F)n1	none
O=C1c2ccccc2C(=O)N1Cc1cccnc1	none
CCCCc1c(C)nc(N)[nH]c1=O	none
COc1ccc(Oc2coc3cc(OC(=O)c4ccc(Br)cc4)ccc3c2=O)cc1	Dicer processing 5.4
OC(C#CCN1CCOCC1)c1cccs1 (stereo not given)	Dicer processing 4
COc1cccc(C2Nc3cc(C)c(C)cc3NC3=C2C(=O)CC(C)(C)C3)c1O (stereo not given)	none
CC(=O)/C(N=Nc1ccc(C(C)C)cc1)=C(\C)O	none
Cc1ccc(C(=O)O)cc1-n1cccc1	none
Cc1ccc(-n2nnnc2SCC(=O)C(C)(C)C)c(C)c1	none
COc1ccc2[nH]c(C(=O)NCCNc3cccc(C(F)(F)F)n3)cc2c1	none
COc1ccc(OC)c(S(=O)(=O)N2CCC(C)CC2)c1	none
COC(=O)CCc1nc2ccccc2nc1OC	Dicer processing 3.49
O=C(CSc1ncnc2ccccc12)Nc1cccc2nsnc12	none
CC(=O)/C(C=Nc1ccc(Cl)c(Cl)c1)=C(\C)O	none
CCOc1ccc(C2C(C(=O)c3cc4ccccc4o3)=C(O)C(=O)N2CCN(C)C)cc1OC (stereo not given)	none
O=C(O)c1cccc(-c2cccc(C(=O)O)c2)c1	Dicer processing 6.2
O=C(CCCC(=O)c1ccccc1)c1ccccc1	none
C=CCc1c(C)nc(SCC(=O)c2cccs2)[nH]c1=O	none
CC(c1ccccc1)n1c(OC(=O)N(C)C)nnc1SCC(=O)c1ccc2c(c1)OCCO2 (stereo not given)	Dicer processing 3.63
COc1ccc(/C=C2/SC3(SC(C(C)=O)=NN3c3ccccc3)N(c3ccccc3)C2=O)cc1 (stereo not given)	none
O=[N+]([O-])c1ccsc1SCCO	none
O=C(CC1(O)C(=O)N(CCc2ccccc2)c2ccc(Br)cc21)c1ccc2c(c1)OCO2 (stereo not given)	Dicer processing 4.1
COc1ccc(C#N)cc1Br	none
O=S(=O)(O)c1cc2cc3ccccc3cc2[nH]1	none
COCCCNc1nc2c(c(=O)n(C)c(=O)n2C)n1Cc1ccc(Br)cc1	none
OC(CNCCNc1ncccc1C(F)(F)F)COc1ccc(Cl)c(Cl)c1 (stereo not given)	none
Cc1ccc2[nH]c3nc(SCC(C)C)nnc3c2c1	none
CCOC(=O)C1=NOC2C(=O)N(c3ccc(Br)cc3)C(=O)C12 (stereo not given)	none
CCOC(=O)c1nnn2c1nc(Sc1nnc(-c3ccncc3)o1)c1ccccc12	none
Cc1cc2n(n1)C(c1ccc(N3CCOCC3)cc1)Nc1c(C)cccc1-2 (stereo not given)	Dicer processing 3.84
Clc1ccc(C2N(Cc3ccccc3)CCC3CCCCN32)cc1Cl (stereo not given)	none
COc1ccc(C(C)C)cc1S(=O)(=O)Nc1ccc(Cl)cn1	none
CS(=O)(=O)c1sc(C#N)c2c1C(=O)CC(c1ccccc1)C2 (stereo not given)	Dicer processing 5.7
O=C(CC1(O)C(=O)N(Cc2ccccc2)c2ccccc21)c1ccc(Cl)cc1 (stereo not given)	Dicer processing 3
